Experimental data taken from PubChem BioAssay AID1159580 (chemical genetic matrix, 2015).
Values joined by “and” are separate entries in the source; they are usually repeats but may differ in a detail not shown here. Equal values may be shown once. The campaign covered roughly 5,500 compounds. About 2,000 (36%) were called active. Roughly 18% stayed inconclusive and do not appear here. Rule as the data show it: active = normalized growth mostly below about 0.91 (no sharp cut-off); inconclusive = no clear call, values can overlap the other calls; inactive = mostly above about 0.92. The list shows a part of the results.

Experiment: chemical genetic growth profiling, strain panel (AID 1159580);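 also: tested at 20 µM; growth read once vehicle control cultures reached saturation at 30 °C; 1 = growth at the plate median or of vehicle wells; lower values mean less growth of the strain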
Settings: growth OD

Measured: normalized growth

CCn1cc(C(=O)O)c(=O)c2cc3c(cc21)OCO3
inactive: S. cerevisiae deletion strains, locus YJR066W, strain TOR1, active compounds read low 0.991 | S. cerevisiae deletion strains, locus YJR075W, strain HOC1, active compounds read low 1.02 and 0.993 | S. cerevisiae deletion strains, locus YKL009W, strain mrt4, active compounds read low 1.01 | S. cerevisiae deletion strains, locus YKL068W, active compounds read low 0.996 | S. cerevisiae deletion strains, locus YKL085W, strain MDH1 (second series), active compounds read low 0.996 | S. cerevisiae deletion strains, locus YKL085W, strain MDH1, active compounds read low 0.996 | S. cerevisiae deletion strains, locus YKL160W, strain elf1, active compounds read low 0.961 | S. cerevisiae deletion strains, locus YKL190W, strain CNB1, active compounds read low 1.01 | S. cerevisiae deletion strains, locus YKR001C, strain vps1, active compounds read low 1.01 | S. cerevisiae deletion strains, locus YKR026C, strain gcn3, active compounds read low 0.987 | S. cerevisiae deletion strains, locus YKR091W, strain srl3, active compounds read low 0.982 | S. cerevisiae deletion strains, locus YLL001W, strain dnm1, active compounds read low 0.96 | S. cerevisiae deletion strains, locus YLL026W, active compounds read low 0.988 | S. cerevisiae deletion strains, locus YLL041C, strain sdh2, active compounds read low 0.98 | S. cerevisiae deletion strains, locus YLR027C, strain aat2, active compounds read low 0.986 | S. cerevisiae deletion strains, locus YLR039C, strain RIC1, active compounds read low 1.03 | S. cerevisiae deletion strains, locus YLR058C, strain SHM2, active compounds read low 1.01 | S. cerevisiae deletion strains, locus YLR102C, strain apc9, active compounds read low 0.994 | S. cerevisiae deletion strains, locus YLR113W, strain HOG1, active compounds read low 1.07 | S. cerevisiae deletion strains, locus YLR221C, strain rsa3, active compounds read low 0.96 | S. cerevisiae deletion strains, locus YLR258W, strain gsy2, active compounds read low 0.983 | S. cerevisiae deletion strains, locus YLR262C, strain YPT6 (second series), active compounds read low 0.909 | S. cerevisiae deletion strains, locus YLR262C, strain YPT6, active compounds read low 1.04 | S. cerevisiae deletion strains, locus YLR268W, strain sec22, active compounds read low 1 | S. cerevisiae deletion strains, locus YLR320W, strain mms22, active compounds read low 0.956 | S. cerevisiae deletion strains, locus YLR330W, strain CHS5, active compounds read low 1.01 | S. cerevisiae deletion strains, locus YLR342W, strain FKS1 (second series), active compounds read low 0.996 | S. cerevisiae deletion strains, locus YLR342W, strain FKS1, active compounds read low 0.977 | S. cerevisiae deletion strains, locus YLR357W, strain rsc2, active compounds read low 0.944 | S. cerevisiae deletion strains, locus YLR370C, strain arc18, active compounds read low 0.964 | S. cerevisiae deletion strains, locus YLR371W, strain rom2, active compounds read low 0.993 | S. cerevisiae deletion strains, locus YLR384C, strain iki3, active compounds read low 0.959 | S. cerevisiae deletion strains, locus YLR418C, strain cdc73, active compounds read low 1.01 | S. cerevisiae deletion strains, locus YML016C, strain PPZ1, active compounds read low 1.01 | S. cerevisiae deletion strains, locus YML032C, strain rad52, active compounds read low 1 | S. cerevisiae deletion strains, locus YML120C, strain ndi1, active compounds read low 0.97 | S. cerevisiae deletion strains, locus YML124C, strain tub3, active compounds read low 0.997 | S. cerevisiae deletion strains, locus YMR058W, strain fet3, active compounds read low 0.982 | S. cerevisiae deletion strains, locus YMR078C, strain ctf18, active compounds read low 1 | S. cerevisiae deletion strains, locus YMR125W, strain sto1, active compounds read low 0.962 | S. cerevisiae deletion strains, locus YMR129W, active compounds read low 0.989 | S. cerevisiae deletion strains, locus YMR205C, strain PFK2, active compounds read low 0.946 | S. cerevisiae deletion strains, locus YMR223W, strain ubp8, active compounds read low 1 | S. cerevisiae deletion strains, locus YMR231W, strain pep5, active compounds read low 0.978 | S. cerevisiae deletion strains, locus YMR263W, strain SAP30, active compounds read low 0.994 | S. cerevisiae deletion strains, locus YMR307W, strain GAS1, active compounds read low 1.04 | S. cerevisiae deletion strains, locus YNL067W, strain RPL9B, active compounds read low 1.02 | S. cerevisiae deletion strains, locus YNL071W, strain lat1, active compounds read low 0.984 | S. cerevisiae deletion strains, locus YNL128W, strain TEP1, active compounds read low 0.983 | S. cerevisiae deletion strains, locus YNL153C, strain GIM3, active compounds read low 0.997 | S. cerevisiae deletion strains, locus YNL175C, strain NOP13, active compounds read low 0.988 | S. cerevisiae deletion strains, locus YNL183C, strain NPR1, active compounds read low 0.973 | S. cerevisiae deletion strains, locus YNL197C, strain WHI3, active compounds read low 0.984 | S. cerevisiae deletion strains, locus YNL209W, strain ssb2, active compounds read low 0.986 | S. cerevisiae deletion strains, locus YNL224C, strain SQS1, active compounds read low 0.972 | S. cerevisiae deletion strains, locus YNL233W, strain BNI4, active compounds read low 1.02 | S. cerevisiae deletion strains, locus YNL248C, strain rpa49, active compounds read low 0.964 | S. cerevisiae deletion strains, locus YNL250W, strain rad50, active compounds read low 1.01 | S. cerevisiae deletion strains, locus YNL271C, strain bni1, active compounds read low 0.993 | S. cerevisiae deletion strains, locus YNL298W, strain CLA4, active compounds read low 0.997 | S. cerevisiae deletion strains, locus YNL307C, strain MCK1, active compounds read low 0.997 | S. cerevisiae deletion strains, locus YNL322C, strain KRE1 (second series), active compounds read low 0.959 | S. cerevisiae deletion strains, locus YNR049C, strain mso1, active compounds read low 0.974 | S. cerevisiae deletion strains, locus YNR052C, strain pop2, active compounds read low 1 | S. cerevisiae deletion strains, locus YOL006C, strain TOP1, active compounds read low 1.04 | S. cerevisiae deletion strains, locus YOL012C, strain htz1 1.19 | S. cerevisiae deletion strains, locus YOL147C, strain pex11, active compounds read low 0.991 | S. cerevisiae deletion strains, locus YOR001W, strain rrp6, active compounds read low 1.01 | S. cerevisiae deletion strains, locus YOR061W, strain CKA2, active compounds read low 1.02 | S. cerevisiae deletion strains, locus YOR069W, strain VPS5, active compounds read low 1.01 | S. cerevisiae deletion strains, locus YOR070C, strain gyp1, active compounds read low 0.975 | S. cerevisiae deletion strains, locus YOR080W, strain dia2, active compounds read low 0.972 | S. cerevisiae deletion strains, locus YOR083W, strain WHI5 (second series), active compounds read low 0.981 | S. cerevisiae deletion strains, locus YOR083W, strain WHI5, active compounds read low 0.969 | S. cerevisiae deletion strains, locus YOR106W, strain vam3, active compounds read low 0.935 | S. cerevisiae deletion strains, locus YOR136W, strain idh2, active compounds read low 0.997 | S. cerevisiae deletion strains, locus YOR144C, strain elg1, active compounds read low 0.991 | S. cerevisiae deletion strains, locus YOR184W, strain ser1, active compounds read low 0.998 | S. cerevisiae deletion strains, locus YOR231W, strain MKK1, active compounds read low 1.1 | S. cerevisiae deletion strains, locus YOR265W, strain rbl2, active compounds read low 0.973 | S. cerevisiae deletion strains, locus YOR270C, strain vph1, active compounds read low 0.957 | S. cerevisiae deletion strains, locus YOR290C, strain snf2, active compounds read low 0.976 | S. cerevisiae deletion strains, locus YOR316C, strain cot1, active compounds read low 0.997 | S. cerevisiae deletion strains, locus YPL051W, strain arl3, active compounds read low 0.995 | S. cerevisiae deletion strains, locus YPL055C, strain LGE1, active compounds read low 0.985 | S. cerevisiae deletion strains, locus YPL078C, strain atp4, active compounds read low 0.971 | S. cerevisiae deletion strains, locus YPL106C, strain sse1, active compounds read low 0.936 | S. cerevisiae deletion strains, locus YPL240C, strain hsp82, active compounds read low 0.992 | S. cerevisiae deletion strains, locus YPL256C, strain CLN2, active compounds read low 1.09 | S. cerevisiae deletion strains, locus YPR119W, strain clb2, active compounds read low 0.988 | S. cerevisiae deletion strains, locus YPR141C, strain kar3, active compounds read low 0.988 | S. cerevisiae deletion strains, locus YPR163C, strain tif3, active compounds read low 0.987 | S. cerevisiae deletion strains, locus YPR167C, strain met16, active compounds read low 0.985 | S. cerevisiae deletion strains, strain wtn01, active compounds read low 1 | S. cerevisiae strains, strain wild type, active compounds read low 1.02
